Screening data: PubChem, National Center for Advancing Translational Sciences (NCATS)
BCR signal inh: qHTS Assay to Find Inhibitors of Chronic Active B-Cell Receptor Signaling | ABC-DLBCL IkBa-CBG/CBR reporter, luminescence ratio, 4 h | Potency, µM (highest dose often 46.1 µM), for the others: at the top dose activity change, negative = inhibition, most hits filed as inhibitors | hit rate 0.05% among 340,000; active = well fitted inhibition curve with a large enough effect in the signal ratio, with a control signal flat, not every such curve was filed as active; inconclusive = small, poorly fitted or top-dose-only effect, or effect the other way, or a change in a side signal; the % refers to the signal ratio;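 note: plate controls were basal doxycycline-induced cells for no effect and cells given 10 µM MG132 for full effect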
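TMD8 human ABC-DLBCL cells with doxycycline-inducible IκBα–green luciferase fusion and unfused red luciferase, in 0.5% FBS medium; compounds up to 46 uM, 4 h at 37C. Green/red luminescence ratio, filter-overlap corrected, fitted to concentration-response curves.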
Mito fusion yeast: qHTS Assay for Small Molecule Inhibitors of Mitochondrial Division or Activators of Mitochondrial Fusion | S. cerevisiae fusion-defective mutant growth rescue, CellTiterGlo 48 h | Potency, µM (highest dose often 46.1 µM), for inactives: at the top dose growth rescue (activation), actives largely listed as activators | hit rate 0.23% among 320,000 | AID 485298, 2010; note: % of control where 0% means no effect; nearly all actives have a fitted effect of over 45% in size
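Yeast fusion mutant, YPEG (non-fermentable carbon), compound, 48 h at 37C non-permissive; CellTiterGlo added, 10 min RT, luminescence read. Rescued growth = division inhibition.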
uPA surface inh: qHTS for Inhibitors of Cell Surface uPA Generation; cell surface uPA generation assay, qHTS; Potency, µM (series often up to 38.3 µM), for the others: at the top dose activity change, negative = inhibition, most hits filed as inhibitors; hit rate 0.31% among 330,000; active = well fitted inhibition curve with a large enough effect; inconclusive = small, poorly fitted or top-dose-only effect; inactive = no such curve, though single readings can be large or run the other way; tested in mouse RAW 264.7 cells; note: % is set by controls: 0 for no effect and ±100 for the full control effect; nearly all actives have a fitted effect of over 55% in size
a7 integrin act: qHTS for Activators of Integrin-Mediated Alleviation for Muscular Dystrophy; alpha7betagal myoblasts, beta-gal FDG fluorescence, 48 h; Potency, µM (highest dose often 38.3 µM), for the others: at the top dose activation, usual class: activators; hit rate 0.064% among 350,000; AID 624291, 2012;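 note: 100% = response of the positive control SU9516; nearly all actives have a fitted effect of over 60% in size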
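alpha7betagal+/- myoblasts (passage 13, 250/well) treated 48 h at 37C with compounds at 1:260 dilution of DMSO stock. Lysed, then beta-galactosidase activity read as FDG fluorescence (ex 480/em 540) after 30 min, with pre-read for autofluorescence.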
RORgamma inh: qHTS for inhibitors of ROR gamma transcriptional activity; hit rate 5.4% among 310,000; Drosophila S2 Gal4-RORgamma UAS-luciferase reporter, 20 h; Potency, µM (doses to about 53.6 µM), for the others: at the highest dose activity change, negative = inhibition, usual class: inhibitors; Nuclear receptor ROR-gamma (Mus musculus), P51450; note: % is set by controls: 0 for no effect and ±100 for the full control effect; nearly all actives have a fitted effect of over 60% in size
Target sequence (P51450 whole entry, looked up, the tested form may be a part): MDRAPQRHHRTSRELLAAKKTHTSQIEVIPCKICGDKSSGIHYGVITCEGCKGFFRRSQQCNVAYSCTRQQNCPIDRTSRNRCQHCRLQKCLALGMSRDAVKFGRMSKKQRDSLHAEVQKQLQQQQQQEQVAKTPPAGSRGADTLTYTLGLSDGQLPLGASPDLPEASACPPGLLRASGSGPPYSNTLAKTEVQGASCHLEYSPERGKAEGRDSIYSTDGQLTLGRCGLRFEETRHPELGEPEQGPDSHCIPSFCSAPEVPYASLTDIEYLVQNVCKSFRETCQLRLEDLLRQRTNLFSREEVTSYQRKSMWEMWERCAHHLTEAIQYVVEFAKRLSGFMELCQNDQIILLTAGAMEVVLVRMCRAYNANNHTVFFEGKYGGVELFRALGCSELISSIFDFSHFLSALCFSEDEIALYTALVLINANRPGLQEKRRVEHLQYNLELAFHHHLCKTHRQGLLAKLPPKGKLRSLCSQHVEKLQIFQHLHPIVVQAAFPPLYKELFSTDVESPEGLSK
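Stable Schneider cell line, Gal4 DNA-binding domain fused to ROR gamma, UAS-luciferase. Cmpd 1 hr RT → CuSO4 700 uM final → 20 hr RT → luciferase reagent 10 min → luminescence.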
VP16 counter: VP16 counterscreen qHTS for inhibitors of ROR gamma transcriptional activity | Potency, µM (doses to about 53.6 µM), for the others: at the highest dose activity, negative = inhibition, usual class: inhibitors | AID 2546, 2010 | Drosophila S2 Gal4-VP16 UAS-luciferase, luminescence, 20 h | hit rate 3.5% among 310,000;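 note: Gal4-VP16 expression switched on by copper sulfate through the metallothionein promoter; % is set by controls: 0 for no effect and ±100 for the full control effect; nearly all actives have a fitted effect of over 50% in size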
* = called active by the depositor; u = inconclusive; x = no result given; [ ] = remark or other dose. A selection: hits, their analogues and other compounds. The true share with any hit is near 5.5%. Unless noted, calls come from the whole dose curve; as a rule, active = well fitted curve in the direction sought with a large enough effect; inconclusive = small, poorly fitted or top-dose-only effect, or another doubt; inactive = no such curve, though single readings can be large; an effect the other way counts as inactive or inconclusive. Potency is the fitted concentration of half-maximal effect.

SMILES | BCR signal inh | Mito fusion yeast | uPA surface inh | a7 integrin act | RORgamma inh | VP16 counter
O=C(N/N=C/c1cccs1)c1ccccn1 | u | -2% | -28% | 26% | 14µM* | u
COc1ccc(/C=C2\CCc3c2nc2ccccc2c3C(=O)O)cc1OC | -3% | -4% | 3.5µM* | 29% | 8.9µM* | 11µM*
CCN1C(C)=C(C(=O)OC)C(c2ccccc2)N2C(=O)[C@](O)(C(=O)OC)C(c3ccccc3)C(C(=O)c3ccccc3)=C12 (stereo not given in full) | x | x | x | x | 12%[10 µM] | 0%[10 µM]
Cc1ccccc1CN1C(=O)c2ccccc2S(=O)c2ccc(C(=O)NCc3ccccc3)cc21 (stereo not given) | -4% | x | x | x | x | x
COC1=C[C@@H](C)C2CC3OC(=O)C[C@H]4C(C)=C(OC)C(=O)C([C@@]2(C)C1=O)[C@@]34C (stereo not given in full) | x | x | x | x | -1% | 0%
O=C(NNC1=Nc2cccc3cccc1c23)c1ccccc1Br | -7% | -3% | -2% | -23% | 0.71µM* | 1.1µM*
O=C(c1ccncc1)N1N=C(C2CCCCC2)CC1(O)C(F)(F)F (stereo not given) | 11% | 4% | 0% | 18% | -26% | u
COc1ccc(CNC(=S)Nc2ccc(F)c(Cl)c2)cc1 | 23% | -7% | 2% | 1% | 7.1µM* | u
CCOc1ccc(CCNC(=O)Cn2nc(-c3ccc(C)cc3)ccc2=O)cc1OCC | 0% | x | x | x | x | x
COc1ccc(O[C@H]2C=C[C@@H](c3ccccc3)O[C@H]2CO/N=C(/C)CCC(=O)OC[C@@H]2O[C@H](c3ccccc3)C=C[C@@H]2Oc2ccc(OC)cc2)cc1 | x | x | x | x | 26%[10 µM] | -3%[10 µM]
CCOC(=O)CNC(=O)c1ccc(Cl)s1 | 1% | -1% | 1% | 27% | 4% | 12%
CCOC(=O)C1CSC(Cc2ccc(OCc3ccc([N+](=O)[O-])cc3)cc2)N1 (stereo not given) | x | x | x | x | 14µM* | u
NC(=O)c1c(NC(=O)c2ccncc2)sc2c1CCCCCC2 | 5% | 3% | 0% | -11% | u | 6%
COc1ccccc1NS(=O)(=O)c1cc(C(=O)N2CCN(C/C=C/c3ccccc3)CC2)ccc1C | 3% | -1% | 4µM* | 0% | 7% | 24%
Cc1c(C(=O)NC2CCS(=O)(=O)C2)oc2ccccc12 (stereo not given) | 10% | 2% | 8% | 0% | 2% | -9%
Cc1nc(SC2CCOC2=O)c2c(C)c(C)sc2n1 (stereo not given) | u | -11% | 1% | -2% | 11µM* | 16µM*
Cc1ccc(NC(=O)c2cc(N3C(=O)C=CC3=O)ccc2Cl)cc1C | 6% | 2% | 7% | -48% | u | 7.9µM*
O=C1N/C(=C/c2cccn2-c2ccc(F)cc2)C(=O)N1Cc1ccccc1F | 7% | -1% | 2% | 2% | 2% | -9%
COc1ccc(-n2c(=S)[nH]c3ccccc3c2=S)cc1 | -5% | -9% | 24% | -18% | 0.5µM* | 0.71µM*
O=C(/C=C/c1ccc(N2CCCCC2)c([N+](=O)[O-])c1)c1ccc(O)cc1 | u | 5% | -11% | -37% | 11µM* | u
COc1cc2c(cc1OC)C1C(=O)c3c(O)cc4c(c3OC1CO2)C=CC(C)(C)O4 (stereo not given) | x | x | x | x | 6.3µM* | 0.89µM*
COCCn1c(C)cc(C2=NNC(=NC3CC3)SC2)c1C | u | 4% | -8% | -8% | 1.1µM* | 1.1µM*
CC(C)(C)C(=O)NC(=S)Nc1ccccn1 | 0% | -1% | -6% | -11% | 13µM* | u
Cc1n[nH]c(=O)n1-c1ccc(C(C)(C)C)cc1 | -13% | -1% | 1% | -6% | 2% | -9%
O=C1Nc2cc(C(=O)NCCCN3CCCC3)ccc2S/C1=C\c1ccccc1 | 8% | 5% | -5% | -56% | -34% | -19%
Cc1cnc(NC(=O)Nc2ccc(Cl)cc2)s1 | u | -4% | 2.2µM* | 3% | u | -7%
C(=N\Nc1nc(N2CCOCC2)nc(N2CCOCC2)n1)/c1ccco1 | 1% | -2% | x | x | -9% | -10%
CC(=O)OC[C@@H]1O[C@@H](O/N=C2/C[C@@H](O)[C@@H](O)[C@@H]3[C@@H]4C(=O)N(Cc5ccc6c(c5)OCO6)C(=O)[C@H]4CC[C@@H]23)[C@H](OC(C)=O)[C@H](OC(C)=O)[C@@H]1OC(C)=O | x | x | x | x | 4%[10 µM] | 5%[10 µM]
